# NCOA3 inh = SRC3 coactivator transcriptional activity inhibitors, primary screen, cell-based, luminescence; AID 588352, 2011; Nuclear receptor coactivator 3 (Homo sapiens), Q9Y6Q9; HEK293 GAL4-SRC3 luciferase reporter; inhibition, % at 3.6 µM; hit rate 0.17% among 360,000;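 active means inhibition above a per-campaign cutoff, the mean of all compounds plus 3 SD, cut at about 60% in these data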;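 further: 0% = DMSO-treated cells and 100% = gossypol-treated cells at 36 µM; higher means less SRC3-driven luciferase light from the GAL4 reporter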
# NR2F2 inh = NR2F2 transcriptional activity inhibitors, primary screen, cell-based, luciferase reporter, HEK293T, luminescence. COUP transcription factor 2 (Homo sapiens), P24468. HEK293T NGFI-A luciferase reporter. inhibition, % at 8.6 µM. hit rate 0.7% among 370,000;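 active means inhibition above a per-plate cutoff, mean inhibition of test wells between control levels plus 3 SD, cut at about 38% in these data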;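 further: cells cotransfected with COUP-TFII expression vector driving the NGFI-A reporter; 0% = median of COUP-TF2 test wells and 100% = reporter-only cells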
# LRH-1 inv ag = LRH-1 (NR5A2) inverse agonists, primary screen, cell-based, luminescence, HEK293T, StAR-luciferase reporter | Nuclear receptor subfamily 5 group A member 2 (Homo sapiens), O00482 | LRH-1 transfected, 24 h | inhibition, % at 3.6 µM | hit rate 0.13% among 360,000 | AID 602396, 2012;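 active means inhibition above the mean inhibition of all tested compounds plus 3 SD, cut at about 73% in these data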;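 further: 0% = DMSO wells and 100% = reporter-only cells lacking LRH-1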
# Target sequence (O00482 whole entry, looked up): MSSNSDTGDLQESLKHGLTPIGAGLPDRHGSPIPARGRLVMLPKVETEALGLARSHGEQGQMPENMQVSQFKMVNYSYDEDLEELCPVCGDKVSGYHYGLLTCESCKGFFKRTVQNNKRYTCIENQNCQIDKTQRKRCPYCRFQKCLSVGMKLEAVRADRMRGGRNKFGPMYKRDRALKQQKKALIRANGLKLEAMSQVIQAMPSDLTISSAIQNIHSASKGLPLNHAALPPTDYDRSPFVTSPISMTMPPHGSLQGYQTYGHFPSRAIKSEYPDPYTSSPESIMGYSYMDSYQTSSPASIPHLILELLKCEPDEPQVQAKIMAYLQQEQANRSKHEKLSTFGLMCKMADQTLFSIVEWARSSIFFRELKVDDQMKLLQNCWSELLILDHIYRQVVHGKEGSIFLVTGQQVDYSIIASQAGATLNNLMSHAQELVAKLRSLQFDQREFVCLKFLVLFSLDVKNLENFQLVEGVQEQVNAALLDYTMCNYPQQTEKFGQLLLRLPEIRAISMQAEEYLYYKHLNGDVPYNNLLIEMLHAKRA
# SRC2 inh = inhibition of GAL4-SRC2 driven luciferase reporter, primary screen, SRC2 inhibitor project, cell-based, luminescence. inhibition, % at 9 µM. AID 651957, 2012. HEK293 GAL4-SRC2 luciferase reporter. Nuclear receptor coactivator 2 (Homo sapiens), Q15596. hit rate 0.17% among 370,000;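 active means inhibition above the mean inhibition of all tested compounds plus 3 SD, set per campaign, cut at about 52% in these data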;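 further: 0% = DMSO treated cells and 100% = cells given Gossypol at 36 µM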
# SRC1 inh = SRC1 coactivator transcriptional activity inhibitors, primary screen, cell-based, luminescence. Nuclear receptor coactivator 1 (Homo sapiens), Q15788. HEK293 GAL4-SRC1 luciferase reporter. inhibition, % at 3.6 µM. hit rate 0.12% among 360,000;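 active means inhibition above the campaign mean plus 3 SD, with each screening campaign given its own cutoff, cut at about 60% in these data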;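 further: 0% = DMSO treated cells and 100% = gossypol at 36 µM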
# GalR3 antagonist = GalR3 antagonists in HEK293 cells, primary screen, cell-based, fluorescence readout. hit rate 0.44% among 360,000. inhibition, % at 3 µM. HEK293 GalR3-CNG cAMP membrane potential fluorescence; galR3 body fused to GalR1 C-terminus. Galanin receptor type 3 (Homo sapiens), O60755. AID 651719, 2012;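 active means inhibition above the screen-wide average plus 3 SD, cut at about 13% in these data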;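 further: forskolin and galanin both at EC90 stimulate the cells; cAMP rise reported by CNG channel membrane potential dye signal; 0% = forskolin plus galanin with DMSO and 100% = forskolin alone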
# GalR3 conf = GalR3 antagonist hit confirmation, cell-based, fluorescence, triplicate | shares compounds with GalR3 antagonist | HEK293 GalR3 CNG cAMP biosensor, membrane potential fluorescence; galR3 fused to GalR1 carboxy tail; challenged with forskolin and galanin at EC90 | inhibition, % at 3 µM | hit rate 59% among 1,600 | AID 652245, 2013;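 active means inhibition above the primary screen's cutoff, the mean inhibition of all screened compounds plus 3 SD, cut at about 13% in these data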;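 further: 0% = forskolin plus galanin and 100% = forskolin alone with DMSO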
# HEK-CNG parental = nonspecific cAMP agonists in parental HEK-CNG cells, counter-screen for GalR3 antagonist project, cell-based, fluorescence, high throughput. shares compounds with GalR3 antagonist. HEK293-CNG parental cells, cAMP membrane potential fluorescence; normalised: DMSO wells 0%, forskolin wells 100%. activation, % at 3 µM. hit rate 10% among 1,600. AID 652268, 2013; in the data active means activation above about 1.3%
# Gal4-VP16 ctr = Gal4-VP16 luciferase reporter inhibitors, counter-screen for COUP-TFII antagonist project, cell-based, luminescence, HEK293 | inhibition, % at 8.5 µM | AID 687007, 2013 | shares compounds with NR2F2 inh | hit rate 25% among 2,500; in the data active means inhibition above about 13%
# COUP-TFII conf = NR2F2 transcriptional activity inhibitors, confirmation, cell-based, luciferase reporter, HEK293, triplicate; shares compounds with NR2F2 inh; HEK293 NGFI-A luciferase reporter, luminescence; inhibition, % at 8.5 µM; hit rate 45% among 2,500;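 active means mean inhibition over three repeats above a set limit taken from the earlier primary screen, cut at about 38% in these data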;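 further: 100% = cells given the luciferase reporter alone without the COUP-TF2 vector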
# An asterisk follows results filed as active; . = not tested or not shown. Shown are actives, neighbours in structure and some others; about 1.1% of the full set was active somewhere.
SMILES,NCOA3 inh,NR2F2 inh,LRH-1 inv ag,SRC2 inh,SRC1 inh,GalR3 antagonist,GalR3 conf,HEK-CNG parental,Gal4-VP16 ctr,COUP-TFII conf
CCN=C1NN=C(c2cc(C)n(Cc3ccco3)c2C)CS1,61.7*,72.9*,30.5,71.3*,51.5,-2.5,.,.,20.8*,91.5*
Nc1nc2ccccc2cc1C(=O)NCc1ccc(-c2ccccc2)cc1,.,64.6*,57.9,17.0,.,86.7*,97.1*,0.2,6.9,67.9*
Cc1ccc(C2(c3ccc(C)cc3)CC2C(=O)Nc2ccc([N+](=O)[O-])cc2O)cc1 (stereo not drawn),56.2,67.0*,21.7,-0.1,21.0,60.9*,21.5*,-1.7,1.4,23.5
CC(C)C(=O)N[C@H]1[C@H](O)CCC[C@]12C(=O)N(Cc1ccccc1)c1ccccc12,.,-4.7,.,-0.3,.,.,.,.,.,.
Cc1ccc(NC(=O)CSc2ncnc3ccccc23)cc1S(=O)(=O)N1CCCCC1,17.9,38.8*,-24.8,36.4,-9.3,84.9*,104.0*,-1.5,-6.9,7.8
O=C(c1ccc2c(=O)n(Cc3ccc(Cl)cc3)c(=S)[nH]c2c1)N1CCOCC1,16.6,38.9*,15.3,31.3,6.4,-9.7,.,.,6.9,18.8
Clc1cccc(CN2CCCCCC2)c1,6.8,14.0,8.0,-20.3,-14.9,-9.9,.,.,.,.
CCC(O)C1CCN(C(=O)c2cc(COc3ccc4ncccc4c3)on2)CC1 (stereo not drawn),0.8,72.3*,33.5,3.6,24.3,101.4*,91.3*,-0.5,4.9,62.9*
COc1ccc(N2CCN(C(=O)CSc3nnc4n3C(C)(C)Cc3ccccc3-4)CC2)cc1,-4.2,-8.3,4.6,-31.7,-13.0,-3.9,.,.,.,.
CSc1ccccc1OCc1cc(C(=O)N2CCC(c3ccncc3)CC2)no1,4.2,58.0*,31.5,15.8,5.4,75.2*,94.0*,-0.2,-3.2,51.4*
Cc1cc(C(=O)COC(=O)c2ccccc2NCCO)c(C)n1CC1CCCO1 (stereo not drawn),13.9,43.9*,9.5,30.2,-30.6,-1.8,.,.,-98.2,-6.8
Fc1ccc(-[n+]2nc(Nc3ccccc3)sc2-c2c(Cl)cccc2Cl)cc1,4.4,-9.0,-18.8,-43.6,-2.8,-3.4,.,.,.,.
CCc1ccc(CN2CCN(C(=O)c3cccc(OC)c3OC)CC2)cc1,9.6,53.6*,23.0,13.1,22.2,98.4*,100.5*,-0.4,-5.8,40.2*
Fc1ccc(NC(=S)N2CCCN(c3ccc(C(F)(F)F)cn3)CC2)c(F)c1,19.4,63.6*,42.8,18.2,24.7,110.3*,107.3*,-1.3,4.6,63.5*
CCOC(=O)N/N=C/c1c(C)nn(-c2ccccc2Cl)c1Cl,-43.1,-45.1,-59.9,-100.4,-85.2,3.3,.,.,.,.
O=C1NC(Cc2ccccc2)c2nc3ccc(Cl)cc3c(=O)n2-c2cc3ccccc3cc21 (stereo not drawn),-12.3,-11.5,-14.6,10.8,4.3,-5.0,.,.,.,.
CCOC(=O)CC1CCCCN1C(=O)c1cc(COc2cccc3cnccc23)on1 (stereo not drawn),31.4,70.9*,43.4,31.8,23.1,103.6*,110.6*,-0.5,16.3*,77.7*
CCOc1ccc(S(=O)(=O)NCc2ccncc2)cc1,5.5,70.2*,47.5,10.3,9.1,90.9*,107.8*,-0.3,3.3,62.8*
CC(C)(C)OC(=O)NCc1ccccc1/C=C/S(=O)(=O)NCc1ccccc1,.,-12.1,.,-0.3,.,.,.,.,.,.
CSc1ccccc1NC(=O)c1cccs1,-16.5,-12.6,4.5,-14.7,11.9,7.9,.,.,.,.
CCN(CC)S(=O)(=O)c1ccc(NC(=O)c2ccc(OCC3CCCO3)cc2)cc1 (stereo not drawn),-16.4,61.3*,18.0,12.2,20.2,34.5*,104.2*,-0.3,9.2,49.4*
CCc1c(-c2ccccc2Br)ncn1CCc1ccccc1OC,.,-1.5,.,-0.2,.,-3.5,.,.,.,.
CCCCCc1ccc(OCCC[n+]2ccccc2)c(CCCCC)c1,66.1*,56.7*,59.3,5.0,34.4,31.3*,35.9*,1.8*,14.4*,33.9
CCc1nc2ccc(C(=O)N(CC)CCN(C)C)cn2c1N(C)Cc1nccs1,-5.0,-7.5,6.6,-6.3,-1.4,-6.7,.,.,.,.
CC1(C)CC(NNCCC#N)=CC(=[N+]2CCCC2)C1,4.5,-7.3,2.1,22.2,7.3,-2.5,.,.,.,.
SMILES,NCOA3 inh,NR2F2 inh,LRH-1 inv ag,SRC2 inh,SRC1 inh,GalR3 antagonist,GalR3 conf,HEK-CNG parental,Gal4-VP16 ctr,COUP-TFII conf
O=C(NNC(=S)NC(=O)c1ccccc1[N+](=O)[O-])c1ccccc1[N+](=O)[O-],5.4,-5.5,-20.1,-31.8,-11.1,-10.4,.,.,.,.
N#CCc1ccc(NC(=O)c2ccc(CN3CCc4ccccc4C3)cc2)cc1,7.2,55.8*,21.2,4.9,8.9,30.4*,105.0*,-0.3,0.4,55.8*
O=C(Nc1nc(-c2ccccc2)cs1)c1ccccc1NS(=O)(=O)c1ccc(F)cc1,59.6,55.1*,75.1*,24.9,43.7,17.0*,76.5*,-0.9,-4.4,32.4
Cc1nc2ccccc2cc1OCc1ccc(Cl)cc1,-3.8,49.6*,11.0,-0.6,-15.2,93.7*,94.4*,1.1,-60.9,28.8
CCOC(=O)c1[nH]c2c(c1C)C(=O)CC(c1ccc(F)cc1)C2 (stereo not drawn),16.3,0.0,8.0,-32.6,-1.0,1.2,.,.,.,.
NS(=O)(=O)c1ccc(CCNC(=O)CN2CCC(Cc3ccccc3)CC2)cc1,19.5,38.1*,16.6,21.5,17.3,14.7*,6.5,0.2,-4.4,12.2
Cc1cc(C(=O)COC(=O)c2n[nH]c3ccccc23)c(C)n1CC1CCCO1 (stereo not drawn),-14.8,22.3,-11.9,-15.9,-48.4,-5.8,.,.,.,.
Cc1ccc2c(c1)C(CS(=O)(=O)NC1CCCC1)NC2 (stereo not drawn),.,3.8,.,-14.4,.,.,.,.,.,.
